{"source": "PubChem BioAssay", "note": "Values without a mark were called inactive. The rule behind the calls is not given here.", "data": [{"target": "Pantothenate synthetase (Mycobacterium tuberculosis (strain ATCC 25618 / H37Rv)) (UniProt P9WIL5)", "sequence (P9WIL5 whole entry, looked up)": "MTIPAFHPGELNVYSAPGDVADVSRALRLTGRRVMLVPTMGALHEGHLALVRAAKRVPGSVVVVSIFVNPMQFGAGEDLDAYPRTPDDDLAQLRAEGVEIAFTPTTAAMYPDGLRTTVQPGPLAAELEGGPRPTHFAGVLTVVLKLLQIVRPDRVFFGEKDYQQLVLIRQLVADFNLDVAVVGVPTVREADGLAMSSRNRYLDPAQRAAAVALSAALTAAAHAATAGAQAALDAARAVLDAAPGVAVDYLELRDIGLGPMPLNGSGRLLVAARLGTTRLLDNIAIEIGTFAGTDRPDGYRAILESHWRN", "assay": "Coupled enzyme confirmation of inhibitors against recombinant Mtb PanC (AID 375);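 note: 0% = full reaction with vehicle and 100% = no enzyme background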", "settings": "coupled enzyme assay; at 10 µM, stronger effect = higher value", "units": {"inhibition": "%"}, "values": [{"compound": "O=C(Nc1ccc(N2CCOCC2)cc1)Nc1ccc2nc(-c3ccco3)c(-c3ccco3)nc2c1", "inhibition": 4}, {"compound": "CCn1c(SCC(=O)NCc2ccco2)nc2c(c1=O)SC(C)C2", "note": "(stereo not given)", "inhibition": 8}, {"compound": "Cc1cc2c(c(=O)o1)C(Cc1ccccc1)C(C#N)=C(N)O2", "note": "(stereo not given)", "inhibition": 1}, {"compound": "Cc1ccc2[nH]c3c(c2c1)CN(C(=O)CN1CCN(c2cccc(C)c2C)CC1)CC3", "inhibition": 0}, {"compound": "CCc1cccc(NC(=O)Cn2cc3c(n2)CCCC3)c1", "inhibition": 0}, {"compound": "Cc1csc(NC(=O)C(Cc2ccccc2)n2cccc2)n1", "note": "(stereo not given)", "inhibition": 5}, {"compound": "Cc1ccc(Cn2c(=N)c(C(=O)NCc3ccco3)cc3c(=O)n4ccccc4nc32)cc1", "inhibition": 1}, {"compound": "Cc1cc(-c2ccccc2)c(C#N)c(N)n1", "inhibition": 1}, {"compound": "C[C@@H]1C[C@H]2[C@@H]3CCC4=CC(=O)C=C[C@]4(C)[C@@]3(F)[C@@H](O)C[C@]2(C)[C@@]1(O)C(=O)COP(=O)(O)O", "inhibition": 5}, {"compound": "Cc1[nH]nc(-c2ccc(O)c(C)c2O)c1-c1cnn(-c2ccccc2)c1", "inhibition": 0}, {"compound": "CCOC(=O)c1c(C)n(C)c2c(C)cc(O)c(OC(C)=O)c12", "inhibition": 0}, {"compound": "CCCC(=O)N(Cc1cc2ccccc2[nH]c1=O)c1ccccc1OC", "inhibition": 2}, {"compound": "C1=C(CCNc2ncnc3c2cnn3-c2ccccc2)CCCC1", "inhibition": 6}, {"compound": "CCCn1c2c(c(O)c(C(=O)NC)c1=O)CCCC2", "inhibition": 5}, {"compound": "O=C1OCCC1Sc1ncnc2sc3c(c12)CCC3", "note": "(stereo not given)", "inhibition": 0}, {"compound": "CC1(C)CC(=O)C2=C(C1)NC(=O)CC2c1ccc(N(CCC#N)CCC#N)cc1", "note": "(stereo not given)", "inhibition": 9}, {"compound": "CCn1nnc(-c2ccccc2NC(=O)c2ccc(-n3cnnn3)cc2)n1", "inhibition": 9}, {"compound": "CCOC(=O)NC(=O)CSc1nnc(C)s1", "inhibition": 4}, {"compound": "CCCCC(=NCCO)C1=C(O)C(C(=O)OC)C(C)(C)CC1=O", "note": "(stereo not given)", "inhibition": 8}, {"compound": "O=C(CCN1C(=O)C2C3C=CC(C3)C2C1=O)NCCc1ccccc1Cl", "note": "(stereo not given)", "inhibition": 0}, {"compound": "Cc1nc(SCC(=O)N2CCC(C(N)=O)CC2)n[nH]1", "inhibition": 0}, {"compound": "COCCn1nnnc1C(c1cc2cc(OC)ccc2[nH]c1=O)N1CCC(Cc2ccccc2)CC1", "note": "(stereo not given)", "inhibition": 3}, {"compound": "CCSCc1nnc(SCC(=O)Nc2cccc(SC)c2)n1C", "inhibition": 4}, {"compound": "O=C(CN1CCN(c2nc(-c3ccc(Cl)cc3)cs2)CC1)NCc1ccco1", "inhibition": 4}, {"compound": "COc1ccc(C(=O)OCC(=O)NCc2ccco2)cc1OC", "inhibition": 0}, {"compound": "CC1(C)CC(=O)C2=C(C1)OC(N)=C(C#N)C2C1CC=CCC1", "note": "(stereo not given)", "inhibition": 1}, {"compound": "Clc1ccccc1OCCCCn1ccnc1", "inhibition": 0}, {"compound": "COc1ccccc1N1CCN(Cc2nc(N)nc(Nc3ccc(C)c(Cl)c3)n2)CC1", "inhibition": 3}, {"compound": "O=C1CC(=O)N(Cc2cccs2)C(=O)N1", "inhibition": 0}, {"compound": "Nc1c(C(=O)NCCN2CCOCC2)c2nc3ccccc3nc2n1-c1ccc2c(c1)OCO2", "inhibition": 1}, {"compound": "Cc1cc(NC(=O)CCC(=O)N(CC2CCCO2)C(C(=O)NC2CCCC2)c2ccccc2C)no1", "note": "(stereo not given)", "inhibition": 0}, {"compound": "CCc1ccccc1NC(=O)CN(c1cccc(OC)c1)S(C)(=O)=O", "inhibition": 7}, {"compound": "CC1Cc2nc(SCC(=O)Nc3nccs3)n(C)c(=O)c2S1", "note": "(stereo not given)", "inhibition": 0}, {"compound": "COC(=O)C1CCN(C(=O)CSc2nnc(-c3ccncc3)o2)CC1", "inhibition": 0}, {"compound": "O=C(NCc1ccccc1)c1ccc(OC2CSC2)cc1", "inhibition": 1}, {"compound": "COc1ccc(C2C(C(=O)NCCN3CCOCC3)c3ccccc3C(=O)N2C2CCCCC2)cc1", "note": "(stereo not given)", "inhibition": 0}, {"compound": "CCN(CC)CCCNC1CCS(=O)(=O)C1", "note": "(stereo not given)", "inhibition": 1}, {"compound": "COCCNC(=O)CC(NS(=O)(=O)c1ccc(NC(C)=O)cc1)C(C)C", "note": "(stereo not given)", "inhibition": 0}, {"compound": "Cc1c(CNCc2cccs2)c(C(=O)O)c(C)n1Cc1ccccc1", "inhibition": 0}, {"compound": "Cc1nn(-c2ccccc2)c(Cl)c1C(=O)NCC(=O)O", "inhibition": 0}]}]}
